Several values for one entry are separate records, joined by “and”; a condition that tells them apart may be missing. Equal values may be shown once. In all, about 5,500 compounds went through this assay and about 2,000 (36%) were called active. Not shown: some 18% with an inconclusive outcome. Rule as the data show it: active = normalized growth mostly below about 0.91 (no sharp cut-off); inconclusive = no clear call, values can overlap the other calls; inactive = mostly above about 0.92. The list shows a part of the results.
Test: chemical genetic growth profiling, strain panel (AID 1159580);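 also: tested at 20 µM; growth read once vehicle control cultures reached saturation at 30 °C; 1 = growth at the plate median or of vehicle wells; lower values mean less growth of the strain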
Details: growth OD
[1] = S. cerevisiae deletion strains, locus YAL013W, strain DEP1, stronger effect = lower value
[2] = S. cerevisiae deletion strains, locus YBR229C, strain ROT2, stronger effect = lower value
[3] = S. cerevisiae deletion strains, locus YDL101C, strain DUN1, stronger effect = lower value
[4] = S. cerevisiae deletion strains, locus YDR150W, strain NUM1, stronger effect = lower value
[5] = S. cerevisiae deletion strains, locus YEL061C, strain CIN8, stronger effect = lower value
[6] = S. cerevisiae deletion strains, locus YGR078C, strain PAC10, stronger effect = lower value
[7] = S. cerevisiae deletion strains, locus YGR229C, strain SMI1, stronger effect = lower value
[8] = S. cerevisiae deletion strains, locus YHR030C, strain SLT2, stronger effect = lower value
[9] = S. cerevisiae deletion strains, locus YJR043C, strain POL32, stronger effect = lower value
[10] = S. cerevisiae deletion strains, locus YJR075W, strain HOC1, stronger effect = lower value
[11] = S. cerevisiae deletion strains, locus YKL190W, strain CNB1, stronger effect = lower value
[12] = S. cerevisiae deletion strains, locus YLR039C, strain RIC1, stronger effect = lower value
[13] = S. cerevisiae deletion strains, locus YLR262C, strain YPT6, stronger effect = lower value
[14] = S. cerevisiae deletion strains, locus YMR263W, strain SAP30, stronger effect = lower value
[15] = S. cerevisiae deletion strains, locus YNL153C, strain GIM3, stronger effect = lower value
[16] = S. cerevisiae deletion strains, locus YNL322C, strain KRE1, stronger effect = lower value
[17] = S. cerevisiae deletion strains, locus YPL055C, strain LGE1, stronger effect = lower value
[18] = S. cerevisiae deletion strains, locus YPL241C, strain CIN2, stronger effect = lower value

Measured: normalized growth

Cc1ccc(C)c(NC(=S)N(CCc2ccccc2)CCc2ccccn2)c1
active: [12] 0.606
inactive: [1] 0.989 | [2] 0.983 | S. cerevisiae deletion strains, locus YCL061C, strain MRC1, stronger effect = lower value 1 | [3] 1.04 | [4] 0.99 | [5] 0.953 | [6] 0.996 | [7] 0.974 | [8] 0.978 | S. cerevisiae deletion strains, locus YHR087W, strain rtc3, stronger effect = lower value 0.958 | S. cerevisiae deletion strains, locus YJL187C, strain SWE1, stronger effect = lower value 0.989 | [9] 1.01 | [10] 0.999 | [11] 0.964 | S. cerevisiae deletion strains, locus YLR058C, strain SHM2 (second series), stronger effect = lower value 0.98 | S. cerevisiae deletion strains, locus YLR085C, strain ARP6, stronger effect = lower value 0.928 | [13] 0.853 | S. cerevisiae deletion strains, locus YML094W, strain GIM5, stronger effect = lower value 0.95 | S. cerevisiae deletion strains, locus YMR219W, strain ESC1, stronger effect = lower value 0.996 | [14] 0.985 | [15] 1.01 | S. cerevisiae deletion strains, locus YNL298W, strain CLA4 (second series), stronger effect = lower value 0.984 | [16] 0.974 | S. cerevisiae deletion strains, locus YNR030W, strain Alg12, stronger effect = lower value 0.988 | [17] 0.946 | [18] 1.03 | S. cerevisiae deletion strains, locus YPR135W, strain CTF4, stronger effect = lower value 0.942

CNCCc1ccccn1
inactive: [1] 1.01 | S. cerevisiae deletion strains, locus YBR021W, strain FUR4, stronger effect = lower value 1.02 | [2] 1.01 | S. cerevisiae deletion strains, locus YCL029C, strain bik1, stronger effect = lower value 1.04 | S. cerevisiae deletion strains, locus YDL035C, strain GPR1, stronger effect = lower value 0.992 | S. cerevisiae deletion strains, locus YDL074C, strain BRE1, stronger effect = lower value 1.03 | [3] 1.01 | S. cerevisiae deletion strains, locus YDL134C, strain PPH21, stronger effect = lower value 1.01 | S. cerevisiae deletion strains, locus YDL185W, strain tfp1, stronger effect = lower value 1.02 | S. cerevisiae deletion strains, locus YDL192W, strain arf1, stronger effect = lower value 1.02 | S. cerevisiae deletion strains, locus YDR101C, strain arx1, stronger effect = lower value 1.01 | [4] 1.01 | S. cerevisiae deletion strains, locus YDR162C, strain NBP2, stronger effect = lower value 1.01 | S. cerevisiae deletion strains, locus YDR318W, strain mcm21, stronger effect = lower value 1.02 | S. cerevisiae deletion strains, locus YDR388W, stronger effect = lower value 1.01 | S. cerevisiae deletion strains, locus YDR502C, strain sam2, stronger effect = lower value 1.01 | [5] 1.01 | S. cerevisiae deletion strains, locus YER110C, stronger effect = lower value 1.02 | S. cerevisiae deletion strains, locus YER155C, strain BEM2, stronger effect = lower value 1 | S. cerevisiae deletion strains, locus YER167W, strain BCK2, stronger effect = lower value 1.01 | S. cerevisiae deletion strains, locus YGL078C, strain dbp3, stronger effect = lower value 1.01 | S. cerevisiae deletion strains, locus YGL086W, strain mad1, stronger effect = lower value 1 | S. cerevisiae deletion strains, locus YGL248W, strain PDE1, stronger effect = lower value 1 | [6] 1.03 | S. cerevisiae deletion strains, locus YGR135W, strain pre9, stronger effect = lower value 1.01 | [7] 1.02 | S. cerevisiae deletion strains, locus YGR252W, strain gcn5, stronger effect = lower value 0.958 | [8] 1.01 and 1.04 | S. cerevisiae deletion strains, locus YHR079C, strain IRE1 (second series), stronger effect = lower value 1.02 | S. cerevisiae deletion strains, locus YHR079C, strain IRE1, stronger effect = lower value 1.04 | S. cerevisiae deletion strains, locus YHR094C, strain hxt1, stronger effect = lower value 1.01 | S. cerevisiae deletion strains, locus YHR129C, strain ARP1, stronger effect = lower value 0.996 | S. cerevisiae deletion strains, locus YHR200W, strain rpn10, stronger effect = lower value 1.01 | S. cerevisiae deletion strains, locus YIL066C, strain RNR3, stronger effect = lower value 1.02 | S. cerevisiae deletion strains, locus YIL073C, strain SPO22, stronger effect = lower value 1.06 | S. cerevisiae deletion strains, locus YIL125W, strain kgd1, stronger effect = lower value 1 | S. cerevisiae deletion strains, locus YIR030C, strain dcg1, stronger effect = lower value 1.01 | S. cerevisiae deletion strains, locus YJL095W, strain BCK1, stronger effect = lower value 1.04 and 1.03 | S. cerevisiae deletion strains, locus YJL134W, strain LCB3, stronger effect = lower value 1 | S. cerevisiae deletion strains, locus YJL168C, strain set2, stronger effect = lower value 1.01 | S. cerevisiae deletion strains, locus YJL187C, strain SWE1 (second series), stronger effect = lower value 1.02 | [9] 1.02 | S. cerevisiae deletion strains, locus YJR066W, strain TOR1, stronger effect = lower value 0.978 | [10] 1.02 | S. cerevisiae deletion strains, locus YKL009W, strain mrt4, stronger effect = lower value 1.07 | S. cerevisiae deletion strains, locus YKL068W, stronger effect = lower value 1.01 | S. cerevisiae deletion strains, locus YKL085W, strain MDH1 (second series), stronger effect = lower value 1.01 | S. cerevisiae deletion strains, locus YKL085W, strain MDH1, stronger effect = lower value 1.01 | [11] 1.01 | S. cerevisiae deletion strains, locus YKR001C, strain vps1, stronger effect = lower value 1.01 | [12] 1.02 | S. cerevisiae deletion strains, locus YLR058C, strain SHM2, stronger effect = lower value 1.01 | S. cerevisiae deletion strains, locus YLR102C, strain apc9, stronger effect = lower value 1.02 | S. cerevisiae deletion strains, locus YLR113W, strain HOG1, stronger effect = lower value 1.03 | [13] 1.02 | S. cerevisiae deletion strains, locus YLR268W, strain sec22, stronger effect = lower value 1.04 | S. cerevisiae deletion strains, locus YLR330W, strain CHS5, stronger effect = lower value 1.01 | S. cerevisiae deletion strains, locus YLR342W, strain FKS1 (second series), stronger effect = lower value 1.02 | S. cerevisiae deletion strains, locus YLR371W, strain rom2, stronger effect = lower value 1.02 | S. cerevisiae deletion strains, locus YLR418C, strain cdc73, stronger effect = lower value 1.03 | S. cerevisiae deletion strains, locus YML016C, strain PPZ1, stronger effect = lower value 1 | S. cerevisiae deletion strains, locus YML032C, strain rad52, stronger effect = lower value 1.03 | S. cerevisiae deletion strains, locus YML124C, strain tub3, stronger effect = lower value 1.01 | S. cerevisiae deletion strains, locus YMR078C, strain ctf18, stronger effect = lower value 1.02 | S. cerevisiae deletion strains, locus YMR223W, strain ubp8, stronger effect = lower value 1.01 | [14] 1.03 | S. cerevisiae deletion strains, locus YMR307W, strain GAS1, stronger effect = lower value 0.966 | S. cerevisiae deletion strains, locus YNL067W, strain RPL9B, stronger effect = lower value 1.02 | S. cerevisiae deletion strains, locus YNL128W, strain TEP1, stronger effect = lower value 1.01 | [15] 1.01 | S. cerevisiae deletion strains, locus YNL183C, strain NPR1, stronger effect = lower value 0.978 | S. cerevisiae deletion strains, locus YNL233W, strain BNI4, stronger effect = lower value 1.01 | S. cerevisiae deletion strains, locus YNL250W, strain rad50, stronger effect = lower value 1.03 | S. cerevisiae deletion strains, locus YNL271C, strain bni1, stronger effect = lower value 1.02 | S. cerevisiae deletion strains, locus YNL298W, strain CLA4, stronger effect = lower value 1.01 | S. cerevisiae deletion strains, locus YNL307C, strain MCK1, stronger effect = lower value 1.02 | [16] 1.01 | S. cerevisiae deletion strains, locus YNR052C, strain pop2, stronger effect = lower value 1.01 | S. cerevisiae deletion strains, locus YOL006C, strain TOP1, stronger effect = lower value 1.08 | S. cerevisiae deletion strains, locus YOL012C, strain htz1 0.922 | S. cerevisiae deletion strains, locus YOL147C, strain pex11, stronger effect = lower value 1.01 | S. cerevisiae deletion strains, locus YOR061W, strain CKA2, stronger effect = lower value 1.01 | S. cerevisiae deletion strains, locus YOR069W, strain VPS5, stronger effect = lower value 1.01 | S. cerevisiae deletion strains, locus YOR136W, strain idh2, stronger effect = lower value 1.01 | S. cerevisiae deletion strains, locus YOR144C, strain elg1, stronger effect = lower value 1.01 | S. cerevisiae deletion strains, locus YOR184W, strain ser1, stronger effect = lower value 1.02 | S. cerevisiae deletion strains, locus YOR231W, strain MKK1, stronger effect = lower value 1.02 | S. cerevisiae deletion strains, locus YOR316C, strain cot1, stronger effect = lower value 1.01 | [17] 1.04 | [18] 1.01 | S. cerevisiae deletion strains, locus YPL256C, strain CLN2, stronger effect = lower value 1.04 | S. cerevisiae deletion strains, locus YPR119W, strain clb2, stronger effect = lower value 1.01 | S. cerevisiae deletion strains, locus YPR141C, strain kar3, stronger effect = lower value 1.02 | S. cerevisiae deletion strains, locus YPR163C, strain tif3, stronger effect = lower value 1.02 | S. cerevisiae deletion strains, locus YPR167C, strain met16, stronger effect = lower value 1.01 | S. cerevisiae deletion strains, strain wtn01, stronger effect = lower value 1.01 | S. cerevisiae strains, strain wild type, stronger effect = lower value 1.01
